Results from PubChem BioAssay (NCATS).
Records with an inconclusive call do not appear. Calls of active or inactive are those of the source. Calls follow the shape of the dose curve; as a rule, active = well fitted activation curve with a large enough effect; inconclusive = small, poorly fitted or top-dose-only effect, or another doubt; inactive = no such curve, though single readings can be large or run the other way.

molecular target: Rap guanine nucleotide exchange factor 3 (Homo sapiens) (UniProt O95398); test: Counterscreen qHTS for agonist of cAMP-regulated guanine nucleotide exchange factor 3 (EPAC1) (AID 1645889); conditions: EPAC1 Rap1B-BODIPY-GDP exchange, fluorescence; series mostly up to 154 µM; also: nearly all actives have a fitted effect of over 40% in size; as to activation: % of control where 0% means no effect
Method in brief: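 Rap1B–BODIPY-GDP (250 nM) with 50 uM GDP; compounds pin-transferred to 9.74 nM–152 uM final (activator) or from 7.32 nM upwards (inhibitor). Fluorescence Ex/Em 480/540 nm read at 5 and 30 min, then after adding cAMP or buffer, at room temperature.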
Potency is read from the fitted curve at half-maximal effect.

Row | Structure (SMILES) | Potency | activation
1 | COc1ccc2c3c(cccc13)C(=O)CC2 | 31.6 µM (active) | 
2 | CC1=Nc2ccccc2/C1=C\c1nc(-c2ccc(F)cc2)oc1O | 25.1 µM (active) | 
3 | CC(C)(C)CNC(=O)c1cccc2c1C(=O)c1ccc(-c3cc4ccccc4o3)cc1S2(=O)=O | inactive | 
4 | CCC1(c2ccccc2)NC(=O)N(CC(=O)Nc2ccc(OC)nc2)C1=O (stereo not given) |  | 14.8% [at 30.8 µM] (inactive)
5 | Cc1ccccc1C(=O)Nc1ccc(C(=O)OCc2cc(=O)n3c4c(sc3n2)CCCC4)cc1 | inactive | 
6 | Cc1nc2ccccc2n2c(O)c(CC(=O)O)cc12 | 44.7 µM (active) | 
7 | COc1ccc2noc3c2c1C(=O)c1ccccc1-3 | 20 µM (active) | 
8 | Cc1ccc(OCc2nc3ccccc3n2CC(C)C)cc1 | inactive | 
9 | COCCn1c2nc(=O)n(-c3ccccc3)c(=O)c-2nc2ccccc21 | 39.8 µM (active) | 
10 | Nc1ccc2nc3c(=O)n(CCc4ccccc4)c(=O)[nH]c3nc2c1 | 70.8 µM (active) | 
11 | Cc1cccc(N2C(=O)c3cccc4c(N)ccc(c34)C2=O)c1 | 70.8 µM (active) | 
12 | CCOC(=O)C1=C(C)NC(SC)=C(C#N)C1CC(C)C (stereo not given) | inactive | 
13 | N#Cc1c(-c2cccs2)nc(SCC(=O)c2ccc(Br)cc2)[nH]c1=O |  | 12.5% [at 30.8 µM] (inactive)
14 | CCOc1cccc2sc(N3CCN(C(=O)C(C)(C)C)CC3)nc12 | inactive | 
15 | Cc1cc(/C=C2\SC(=S)N(C)C2=O)c(C)n1-c1ccccc1O | 89.1 µM (active) | 
